Screen size: about 190,000 compounds; about 4,100 (2.2%) were called active.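 The calls were made as follows: active = thallium flux slope and its plate-corrected score both differing from the plate sample mean at a set confidence after two filtering rounds, in either direction; inactive = the rest.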 For the sample, actives were picked, then their nearest neighbours and some compounds at random.

Chain of Solute carrier family 12 member 5 (Homo sapiens) (Q9H2X9 whole entry, looked up): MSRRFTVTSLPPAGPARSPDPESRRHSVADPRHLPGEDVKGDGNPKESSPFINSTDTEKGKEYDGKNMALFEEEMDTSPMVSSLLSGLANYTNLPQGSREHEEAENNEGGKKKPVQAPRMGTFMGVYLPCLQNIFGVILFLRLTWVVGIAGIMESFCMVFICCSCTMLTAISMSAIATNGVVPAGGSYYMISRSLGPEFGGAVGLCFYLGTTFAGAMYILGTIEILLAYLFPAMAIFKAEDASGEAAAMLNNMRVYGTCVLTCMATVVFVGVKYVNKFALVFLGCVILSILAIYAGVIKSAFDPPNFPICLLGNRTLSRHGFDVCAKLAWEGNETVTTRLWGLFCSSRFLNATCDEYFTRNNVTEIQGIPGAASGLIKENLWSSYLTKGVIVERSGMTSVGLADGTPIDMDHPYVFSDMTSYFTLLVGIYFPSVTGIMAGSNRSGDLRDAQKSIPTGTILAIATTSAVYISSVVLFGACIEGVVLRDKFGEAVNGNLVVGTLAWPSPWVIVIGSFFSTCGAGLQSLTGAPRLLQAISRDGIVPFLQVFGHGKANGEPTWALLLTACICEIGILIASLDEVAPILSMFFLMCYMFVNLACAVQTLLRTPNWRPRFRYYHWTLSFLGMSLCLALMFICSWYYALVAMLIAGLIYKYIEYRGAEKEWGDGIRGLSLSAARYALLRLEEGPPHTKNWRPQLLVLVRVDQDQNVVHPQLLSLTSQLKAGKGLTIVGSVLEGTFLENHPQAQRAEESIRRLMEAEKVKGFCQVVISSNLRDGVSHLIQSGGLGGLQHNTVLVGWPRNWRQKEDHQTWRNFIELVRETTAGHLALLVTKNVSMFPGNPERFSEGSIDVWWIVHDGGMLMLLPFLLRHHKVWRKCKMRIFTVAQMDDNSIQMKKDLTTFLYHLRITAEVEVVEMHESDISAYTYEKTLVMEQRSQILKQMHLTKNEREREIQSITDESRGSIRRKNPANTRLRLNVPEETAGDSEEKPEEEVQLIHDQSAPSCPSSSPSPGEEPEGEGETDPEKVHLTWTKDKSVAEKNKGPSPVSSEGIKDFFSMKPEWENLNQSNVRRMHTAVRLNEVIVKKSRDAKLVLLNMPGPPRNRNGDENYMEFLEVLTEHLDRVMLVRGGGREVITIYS

The assay addresses Solute carrier family 12 member 5 (Homo sapiens) (UniProt Q9H2X9). Kind of assay: KCC2 cotransporter modulators, thallium flux, primary screen, cell-based, HEK293 KCC2, FluoZin-2 fluorescence, MLSMR (AID 1456).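 Also: slope of fluorescence scaled to starting intensity during 10 to 20 s after thallium.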 The conditions noted are these: KCC2 cells, thallium flux FluoZin-2 fluorescence; at 10 µM.
For `CC(=O)Nc1ccc(OCC(=O)NCc2ccc(C)cc2)cc1`, the B-score of Tl+ flux slope (higher = more flux/activation; lower = inhibition) is -0.00613 (inactive).

For the compound `COCCNc1nc(-n2nc(C)cc2C)nc2sc3c(c12)CCCC3`, the B-score of Tl+ flux slope (higher = more flux/activation; lower = inhibition) is -4.01 (active).

In the case of `COc1cccc(-n2c(=S)[nH]c3c(oc4ccccc43)c2=O)c1`, the B-score of Tl+ flux slope (higher = more flux/activation; lower = inhibition) was -2.03 (inactive).

For `CC(NC(=O)C(C)(C)C)C(c1cccs1)N1CCN(Cc2ccccc2)CC1` (centres undefined), the B-score of Tl+ flux slope (higher = more flux/activation; lower = inhibition) was 0.428 (inactive).

For `CC(/C=C/c1ccco1)=N/NC(=O)C1COc2ccccc2O1` (centres undefined), the B-score of Tl+ flux slope (higher = more flux/activation; lower = inhibition) is 0.221 (inactive).

`Cc1ccc(/C=N/NC(=S)NC2CCCCC2)o1`: the B-score of Tl+ flux slope (higher = more flux/activation; lower = inhibition) is 13.3 (active).

On to `CC1(C)C=C2[C@H]3CC[C@@H]4[C@@]5(C)CCC(=O)C(C)(C)[C@@H]5CC[C@@]4(C)[C@]3(C)CC[C@@]2(C(=O)O)CC1`, for which the B-score of Tl+ flux slope (higher = more flux/activation; lower = inhibition) was 5.9 (active).

`COC(=O)/C=C(\Oc1ccccc1)C1(O)CCCCC1`: the B-score of Tl+ flux slope (higher = more flux/activation; lower = inhibition) was 0.292 (inactive).

In the case of `CCCc1nc2sc3c(c2c(=O)n1NC(=O)CCCl)CCCC3`, the B-score of Tl+ flux slope (higher = more flux/activation; lower = inhibition) was -1.28 (inactive).

With `Cc1ccc(/C=N/NC(=S)Nc2cccc(S(=O)(=O)N(C)C)c2)o1`, the B-score of Tl+ flux slope (higher = more flux/activation; lower = inhibition) is 11.8 (active).

Regarding `NC(=O)C1(C(N)=O)OC1c1ccc(Cl)cc1Cl` (centres undefined), the B-score of Tl+ flux slope (higher = more flux/activation; lower = inhibition) is 0.213 (inactive).

In the case of `O=C1CC(c2cccc(F)c2)C2=C(CCCC2=O)N1` (centres undefined), the B-score of Tl+ flux slope (higher = more flux/activation; lower = inhibition) was -0.124 (inactive).

`Cc1ccccc1NC(=S)NNC(=O)c1cccc(Br)c1`: the B-score of Tl+ flux slope (higher = more flux/activation; lower = inhibition) was 11.3 (active).

For the compound `COc1ccc(CCNC(=O)C(=O)NCC2CCNCC2)cc1OC`, the B-score of Tl+ flux slope (higher = more flux/activation; lower = inhibition) is 0.52 (inactive).

In the case of `O=C(NN=C1CCC(=NNC(=O)c2cccnc2)CC1)c1cccnc1`, the B-score of Tl+ flux slope (higher = more flux/activation; lower = inhibition) was 0.0392 (inactive).

Consider `Fc1cc(F)c2nc(N3CCOCC3)sc2c1`, for which the B-score of Tl+ flux slope (higher = more flux/activation; lower = inhibition) is -0.123 (inactive).

Regarding `O=C(COC(=O)c1ccc(S(=O)(=O)Nc2ccccc2)cc1)NCC1CCCO1` (centres undefined), the B-score of Tl+ flux slope (higher = more flux/activation; lower = inhibition) is 0.0831 (inactive).

As to `O=C1c2cccc3c([N+](=O)[O-])ccc(c23)C(=O)N1CC1CCCO1` (centres undefined), the B-score of Tl+ flux slope (higher = more flux/activation; lower = inhibition) is -3.38 (inactive).

In the case of `COc1ccc(C(=O)NC(=S)NNC(=O)c2c(-c3ccccc3)noc2C)cc1`, the B-score of Tl+ flux slope (higher = more flux/activation; lower = inhibition) was 11.1 (active).

For the compound `CCOc1ccc(NC(=O)CN(C)CC(=O)NC(C)c2ccccc2)cc1OCC` (centres undefined), the B-score of Tl+ flux slope (higher = more flux/activation; lower = inhibition) was -0.692 (inactive).

As for `O=C(NCC(c1cccs1)N1CCOCC1)c1cc(-c2ccccn2)nc2ccccc12` (centres undefined), the B-score of Tl+ flux slope (higher = more flux/activation; lower = inhibition) is -0.17 (inactive).

Consider `O=C1/C(=C/c2cccs2)SC(=S)N1C1CCS(=O)(=O)C1` (centres undefined), for which the B-score of Tl+ flux slope (higher = more flux/activation; lower = inhibition) is -0.225 (inactive).

Take `COC(=O)c1ccc(COc2cc([N+](=O)[O-])cc3cccnc23)cc1`: the B-score of Tl+ flux slope (higher = more flux/activation; lower = inhibition) was 0.95 (inactive).

For the compound `COC(=O)N(NC(=O)C(O)(C(C)C)C(C)C)c1ccccc1`, the B-score of Tl+ flux slope (higher = more flux/activation; lower = inhibition) is -1.84 (inactive).

For the compound `COc1cc(NC(=O)c2cccnc2SC)cc(OC)c1`, the B-score of Tl+ flux slope (higher = more flux/activation; lower = inhibition) was 0.553 (inactive).

For the compound `COCCCNC(=S)NC(=O)c1ccccc1`, the B-score of Tl+ flux slope (higher = more flux/activation; lower = inhibition) is 1.23 (inactive).

`CC(C)CCNC(=O)C1CCC(CNc2c(N3CCC(C)CC3)c(=O)c2=O)CC1` (centres undefined): the B-score of Tl+ flux slope (higher = more flux/activation; lower = inhibition) was 0.284 (inactive).

As for `CCOc1ccc(C2NC(=S)NC3=C2CCc2ccccc23)cc1` (centres undefined), the B-score of Tl+ flux slope (higher = more flux/activation; lower = inhibition) was 0.359 (inactive).

For `CSc1sc(C(=O)NC(=O)NCc2cccnc2)c(C)c1-c1ccon1`, the B-score of Tl+ flux slope (higher = more flux/activation; lower = inhibition) is -1.42 (inactive).

As for `O=C1C2C3C=CC(C3)C2C(=O)N1c1ccc(S(=O)(=O)Nc2nccs2)cc1` (centres undefined), the B-score of Tl+ flux slope (higher = more flux/activation; lower = inhibition) was 0.592 (inactive).

In the case of `O=C(O)c1ccccc1-c1ccccc1C(=O)Nc1cccc2ccccc12`, the B-score of Tl+ flux slope (higher = more flux/activation; lower = inhibition) is -0.144 (inactive).

With `O=C(C[n+]1cc(-c2ccc(Cl)c(Cl)c2)n2c1CCC2)c1cccs1`, the B-score of Tl+ flux slope (higher = more flux/activation; lower = inhibition) was 0.636 (inactive).

As to `COc1cc(NC(=O)c2ccc(CNc3c(N4CCCC4)c(=O)c3=O)cc2)cc(OC)c1OC`, the B-score of Tl+ flux slope (higher = more flux/activation; lower = inhibition) is 0.127 (inactive).

With `CSc1nc(-c2ccco2)nn1C(=O)c1ccccc1Cl`, the B-score of Tl+ flux slope (higher = more flux/activation; lower = inhibition) was -1.08 (inactive).

In the case of `Cc1cccc(NC(=O)NC(=S)NC(=O)c2ccccc2)c1`, the B-score of Tl+ flux slope (higher = more flux/activation; lower = inhibition) was 16.4 (active).

As to `CCOC(=O)c1cc(C#N)c(N2CCCCC2)nc1-c1ccccc1`, the B-score of Tl+ flux slope (higher = more flux/activation; lower = inhibition) was 0.496 (inactive).

Turning to `O=C(NC1CC1)c1ccc2c(c1)NC(=O)c1ccccc1S2`, the B-score of Tl+ flux slope (higher = more flux/activation; lower = inhibition) was -0.0671 (inactive).

As to `Cc1cc2[nH]ncc2cc1NC(=S)NC(=O)c1ccccc1`, the B-score of Tl+ flux slope (higher = more flux/activation; lower = inhibition) was 0.179 (inactive).

On to `O=C(Nc1cccc(Cl)c1)Nc1nnc(-c2ccccc2)o1`, for which the B-score of Tl+ flux slope (higher = more flux/activation; lower = inhibition) is 3.17 (inactive).

On to `O=C(NNC(=O)C1C2CCC(C2)C1C(=O)O)c1ccc(Cl)cc1` (centres undefined), for which the B-score of Tl+ flux slope (higher = more flux/activation; lower = inhibition) was -1.3 (inactive).

On to `Cc1cc(C)cc(NC(=O)Cn2cnc3c(nnn3Cc3ccc(F)cc3)c2=O)c1`, for which the B-score of Tl+ flux slope (higher = more flux/activation; lower = inhibition) was 0.19 (inactive).

Take `CC(=O)N1N=C(c2ccncc2)OC1(Cc1ccccc1)Cc1ccccc1`: the B-score of Tl+ flux slope (higher = more flux/activation; lower = inhibition) is -0.683 (inactive).

On to `CN(C)S(=O)(=O)c1cccc(NC(=S)N/N=C/C(=O)c2ccccc2)c1`, for which the B-score of Tl+ flux slope (higher = more flux/activation; lower = inhibition) is 6.68 (active).

Regarding `O=C(O)CS/C(=C\c1ccc(F)cc1)c1nc2ccccc2s1`, the B-score of Tl+ flux slope (higher = more flux/activation; lower = inhibition) is -7.14 (active).

Consider `O=C(NNC(=S)NC(=O)c1cn(-c2ccccc2)nc1-c1ccccc1)c1ccncc1`, for which the B-score of Tl+ flux slope (higher = more flux/activation; lower = inhibition) was 8.65 (active).

In the case of `CCc1ccc2nc3sc(C(=O)Nc4nnc(CC)s4)c(N)c3cc2c1`, the B-score of Tl+ flux slope (higher = more flux/activation; lower = inhibition) was -4.25 (active).

On to `OCCCNc1nccc(-c2cc(Nc3cccc(Cl)c3)ncn2)n1`, for which the B-score of Tl+ flux slope (higher = more flux/activation; lower = inhibition) was -0.723 (inactive).

Consider `O=C(Nc1ccc(-c2nnc(-c3ccccc3)o2)cc1)c1ccc(Br)o1`, for which the B-score of Tl+ flux slope (higher = more flux/activation; lower = inhibition) was 1.83 (inactive).

As for `CN(c1ccccc1)S(=O)(=O)c1ccc(Cl)c(C(=O)OCC(=O)NCc2ccco2)c1`, the B-score of Tl+ flux slope (higher = more flux/activation; lower = inhibition) was -3.28 (inactive).
